From PubChem BioAssay (Tox21)
Inconclusive results are not listed. Entries that show only a call come without a potency. Active and inactive are the calls of the source. The call rests on the fitted dose curve; in most records, active means well fitted cell-killing curve with a large enough effect in the repeat runs (not every such curve was filed as active); inconclusive means weak or mixed curves, or effect the other way; inactive means no such curve, though single readings can be large or run the other way.

Experiment: qHTS assay to identify small molecule antagonists of the estrogen related receptor signaling pathway with the pleiotropic PPARgamma coactivator (PGC) from Tox21 10K library - cell viability counter screen (AID 1224840); further: nearly all actives have a fitted effect of over 40% in size
Settings: PGC/ERR reporter cells viability, CellTiter-Fluor, 17.5 h; series mostly up to 92.4 µM
From the text: National Center for Advancing Translational Sciences [NCATS]
NIH Chemical Genomics Center [NCGC]
U.S. Environmental Protection Agency [EPA]
National Institutes of Environmental Health Sciences [NIEHS]
National Toxicology Program [NTP]
U.S. Food and Drug Administration [FDA]
Estrogen related receptors (ERRs), the first orphan nuclear receptors discovered, play an important role in the control of cellular energy metabolism. ERRs are required for high-energy production in response to the environmental challenges. The pleiotropic PPARgamma coactivator (PGC) is a major partner of ERR and a key regulator in energy homeostasis. Together they have been implicated in the etiology of metabolic disorders such as Type 2 diabetes and metabolic syndrome. ERR-alpha was also identified as an adverse marker for breast cancer progression; ERR-alpha-positive tumors have a poor prognosis. To screen and to identify environmental compounds that perturb the ERR and PGC/ERR signaling pathways could provide valuable information for potential therapeutic or preventive measures in the treatment of metabolic disease. To differentiate true PGC/ERR antagonists or agonist from cytotoxic substances, the assay is multiplexed with cell viability assay.
Tox21 Assay Protocol Summary:
The PGC/ERR cells were dispensed at 2,000 cells/5 ul/well in 1536-well white plates using a Multidrop dispenser. After the assay plates were incubated at a 37 C/5% CO2 incubator for 6 hours, 23 nL of compounds dissolved in DMSO, positive and negative controls or DMSO only was transferred to the assay plate by a pin tool. The plates were incubated at 37 C for 17.5 hours. 1 ul/well of CellTiter-Fluor reagent was added into the assay plates using a Flying Reagent Dispenser. After 30-minute incubation at 37 C/5% CO2, the fluorescence intensity in the plates was measured using a ViewLux plate reader.
With CCN1CCC[C@H]1CNC(=O)c1c(O)c(Cl)cc(Cl)c1OC the Potency was “inactive”.
In the case of CCCCCCCCS(=O)(=O)Cl, the Potency is reported as “inactive”.
With CCN(CC)CCNC(=O)c1cc(S(C)(=O)=O)ccc1OC the Potency was “inactive”.
For CN(C)CCCNCCCN(C)C, the Potency was “inactive”.
With O=C(c1ccccc1)C1CCCCC1 the Potency was “inactive”.
With CO[Si](CCCOCC1CO1)(OC)OC (stereo not given) the Potency was “inactive”.
For C[C@H](NC(CCc1ccccc1)C(=O)O)C(=O)N1CCC[C@H]1C(=O)O (stereo not given in full), the Potency was “inactive”.
With Cc1[nH]c(=O)c(C#N)cc1-c1ccc2nccn2c1 the Potency was “inactive”.
With CCCCC(CC)COC(=O)c1ccccc1O (stereo not given) the Potency was “inactive”.
For CC(C)(C)NCCNC(C)(C)C, the Potency was “inactive”.
With NS(=O)(=O)c1cc2c(cc1Cl)NC(C1CC3C=CC1C3)NS2(=O)=O (stereo not given) the Potency was “inactive”.
In the case of CCOc1ccc(C(=O)OCCN(CC)CC)cc1, the Potency is reported as “inactive”.
For CCc1ccc(O)c(OC)c1, the Potency was “inactive”.
For CC(=O)Nc1c(I)cc(I)c(C(=O)O)c1I, the Potency was “inactive”.
For CC(C)(C)c1nnc(NS(=O)(=O)c2ccccc2)s1, the Potency was “inactive”.
In the case of CN(C(=O)c1c(O)c2ccccc2n(C)c1=O)c1ccccc1, the Potency is reported as “inactive”.
For O=C1NC(=O)[C@@]2(CCOc3ccc(F)cc32)N1, the Potency was “inactive”.
In the case of CCCCOCCOCCOCCCC, the Potency is reported as “inactive”.
For CC(C)(O)C#CC(C)(C)O, the Potency was “inactive”.
For NS(=O)(=O)c1ccccc1Cl, the Potency was “inactive”.
For O=c1cc(CO)occ1O, the Potency was “inactive”.
With C[C@](N)(Cc1ccc(O)cc1)C(=O)O the viability change, negative = cytotoxic was -0.23% [at 8.39 µM] (inactive).
For OC[C@]1(O)OC[C@@H](O)[C@H](O)[C@@H]1O, the Potency was “inactive”.
In the case of CCN(CC)CCOCCOC(=O)C1(c2ccccc2)CCCC1, the Potency is reported as “inactive”.
In the case of CCCCC/C=C\CCC=O, the Potency is reported as “inactive”.
In the case of CCOC(=O)Nc1ccc(NCc2ccc(F)cc2)nc1N, the Potency is reported as “inactive”.
For NC(CSCC(=O)O)C(=O)O (stereo not given), the Potency was “inactive”.
In the case of C/C=C(\C)C#N, the Potency is reported as “inactive”.
With Nc1ccc(S(=O)(=O)Nc2ccnn2-c2ccccc2)cc1 the viability change, negative = cytotoxic was 2.18% [at 19 µM] (inactive).
With C1OCOCO1 the Potency was “inactive”.
In the case of O=c1n(CCO)c(=O)n(CCO)c(=O)n1CCO, the Potency is reported as “inactive”.
For COc1nc(N)nc2c1ncn2[C@@H]1O[C@H](CO)[C@@H](O)[C@@H]1O, the Potency was “inactive”.
With Brc1c(NC2=NCCN2)ccc2nccnc12 the Potency was “inactive”.
In the case of C[C@H]1C[C@@H](O)CC(C)(C)C1, the Potency is reported as “inactive”.
With O=c1[nH]c(=O)n([C@H]2C[C@H](O)[C@@H](CO)O2)cc1I the Potency was “inactive”.
For CN1CCC(=C2c3ccccc3CC(=O)c3sccc32)CC1, the Potency was “inactive”.
In the case of CC(=O)OC/C=C(\C)CC/C=C(\C)CCC=C(C)C, the Potency is reported as “inactive”.
With Nc1cc(=O)[nH]c(N)n1 the Potency was “inactive”.
In the case of CCC(=O)OC(C)c1ccccc1 (stereo not given), the Potency is reported as “inactive”.
With O=C1OC(=O)C2CCCCC12 (stereo not given) the Potency was “inactive”.
